Data taken from PubChem BioAssay AID1117319 (Southern Research Institute, 2015).
About 1,500 (0.58%) of roughly 260,000 compounds were called active. Not shown: some 5% with an inconclusive outcome.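 The calls were made as follows: active = inhibition above a set limit at one or more doses, reproduced on every date tested; inconclusive = results disagree between test dates, or hit never tested in dose response; inactive = the rest.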 A selection follows. Measured potencies and affinities stand elsewhere.

Target: Virion infectivity factor (Human immunodeficiency virus type 1 group M subtype B (isolate BH10)) + Virion infectivity factor (Human immunodeficiency virus type 1 group M subtype B (isolate BRU/LAI)) + Virion infectivity factor (Human immunodeficiency virus type 1 group M subtype B (isolate PCV12)) + Virion infectivity factor (Human immunodeficiency virus type 1 group M subtype B (isolate HXB2)) + DNA dC->dU-editing enzyme APOBEC-3G (Homo sapiens) (UniProt P69720+P69721+P69722+P69723+Q9HC16)
Assay: inhibitors of Vif binding to APOBEC3G peptide, primary screen, biochemical, TR-FRET, GST-Vif 1-94, biotin-A3G peptide, dose response retest (AID 1117319);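 also: Vif residues 1-94 fused to GST binding biotinylated APOBEC3G peptide 110-148; 0% = full assay without inhibitor and 100% = GST in place of GST-Vif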
Details: stronger effect = higher value

inhibition, inactive:
O=C(O)c1ccc(-n2nc(C(F)(F)F)c3c2CCCC3)cc1 0.77%
COC(=O)c1ccc(-n2nc(C(F)(F)F)c3c2-c2ccoc2CC3)cc1 14.2%
O=C(CCn1c(=S)oc2ccccc21)NC1CCCCCCC1 -0.87%
CCCC1CC(C#N)N(N(C)C)C1=C(C#N)C#N (centres undefined) -4.37%
CN1c2ccccc2C(O)=C(C(=S)Nc2ccc(F)c(Cl)c2)S1(=O)=O -0.79%
Cc1ccc(NC(=S)C2=C(O)c3sccc3N(C)S2(=O)=O)cc1 10.2%
CC(C)n1ncc2c(C(=O)NCCc3ccc(S(N)(=O)=O)cc3)cc(C3CC3)nc21 1.54%
COc1ccc(CCNC(=O)Cn2cnc3c(cnn3C(C)(C)C)c2=O)cc1OC -3.55%
COc1ccc(C(=O)Nc2nc3ccc(S(C)(=O)=O)cc3s2)cc1 -53.8%
Cc1cc(C)nc(NS(=O)(=O)c2ccc(N/C=C/C(=O)c3ccc(Cl)c(Cl)c3)cc2)n1 32.2%
Cc1ccc(C(=O)OCC(=O)Nc2ccc(S(N)(=O)=O)cc2)c(O)c1 -10.3%
Cc1ccc(NC(=O)COC(=O)c2ccc(S(=O)(=O)N3CCCC3)cc2)cc1 -1.07%
Cc1ccc(NC(=O)CNc2cccc(C)c2C)c(C)c1 21.8%
Cc1c(C#N)c(O)[nH]c(=O)c1N=Nc1ccc(S(N)(=O)=O)cc1 3.16%
NS(=O)(=O)c1ccc(N=Nc2c(O)ccc3ccccc23)cc1 9.6%
Nc1nc(N)c(N=Nc2ccc(S(N)(=O)=O)cc2)c(=O)[nH]1 1.9%
CN(C)c1ccc(N=Nc2ccc(S(N)(=O)=O)cc2)cc1 5.84%
CCOC(=O)c1csc(NC(=O)CN2CCOCC2)n1 -8.71%
Cc1cccc(N2CCN(Cc3nc(-c4cccc(Oc5ccccc5)c4)oc3C)CC2)n1 3.4%
CCN(CC)S(=O)(=O)c1cccc(NC(=O)C2SC(=Nc3ccc(C)cc3C)C(C(=O)NCC3CCCO3)=C2N)c1 (centres undefined) 2.72%
Cc1cc2cc(C(=O)N3CCc4c([nH]c5ccccc45)C3c3ccccn3)ccc2o1 (centres undefined) 10.8%
COc1cccc(C2Nc3c(F)cc(Br)cc3C3C=CCC32)c1OC (centres undefined) 5.44%
O=C(c1ccccc1)c1ccccc1C(=O)N1CCOCC1 5.31%
O=C(c1ccccc1O)N1CCOCC1 -1.64%
Cc1ccc(C)c(NC(=O)C2CC=CCC2C(=O)O)c1 (centres undefined) -2.09%
COc1ccccc1C1CCN(C(=O)c2ccccc2)CC1 6.08%
CC(=O)N1c2ccc(Cl)cc2C2C=CCC2C1c1cccc2ccccc12 (centres undefined) 19.4%
O=C(O)C1C=CC(C(=O)O)c2ccccc21 (centres undefined) -4.89%
CCC(C)[C@H](NC(=O)C1CCN(C(=O)[C@H](Cc2ccccc2)NC(=O)OC(C)(C)C)CC1)C(=O)O (some centres undefined) 7.73%
Cc1ccc(C(=O)NNC(=O)c2ccc3ccccc3c2)cc1 1.23%
O=C(c1ccc(S(=O)(=O)N2CCCCCC2)cc1)N1CCN(c2ccccn2)CC1 -5.37%
Cc1cc(C(=O)N2CCc3c([nH]c4ccccc34)C2c2c(F)cccc2Cl)no1 (centres undefined) -4.57%
O=C(Nc1ccc(S(=O)(=O)N2CCOCC2)cc1)c1cc(-c2ccccc2O)n[nH]1 -5.69%
CSCCC(NS(=O)(=O)c1ccc(C)cc1)C(=O)NCC(C)(C)N1CCOCC1 (centres undefined) 26.5%
CCOc1cc(C(=O)Oc2cc(C)[nH]c(=O)c2[N+](=O)[O-])cc(OCC)c1OCC -2.15%
CCCC(=O)Nc1nnc(-c2ccco2)s1 5.96%
CC(C)C(=O)Nc1nnc(-c2ccco2)s1 -4.43%
O=C(COC(=O)Cn1cnc2ccccc2c1=O)NCc1ccccc1 -5.43%
COCCn1c(C)cc(C(=O)COC(=O)c2c(C)nn(Cc3ccccc3)c2C)c1C 15.2%
Cc1nn(Cc2ccccc2)c(C)c1C(=O)OCC(=O)c1cc(C)n(CC(F)(F)F)c1C 13.3%
C=CCOc1ccc(CNc2nccs2)cc1OC -2.98%
Cn1nnnc1SCc1cc(=O)n2ccsc2n1 8.97%
COc1ccc(OCCNC(=S)Nc2cccc3ccccc23)cc1 2.41%
O=C(NC(NC(=S)Nc1cccc(C(=O)O)c1)C(Cl)(Cl)Cl)OCc1ccccc1 (centres undefined) 16%
CCCCOC(=O)c1cc(C)nc2ccc(Br)cc12 10.8%
CC1=C(C(=O)Nc2ccccc2)C(c2ccco2)NC(=S)N1 (centres undefined) -0.58%
CC1=C(C(=O)Nc2ccccc2)C(c2ccco2)NC(=O)N1 (centres undefined) -0.31%
N#C/C(=C\c1cccs1)C(=O)N1CCOCC1 4.24%
CCOc1ccc(-n2cc(C(=O)NCCOC)c3cc(OC)c(OC)cc3c2=O)cc1 -0.11%
CC1=CCC2C(=O)N(c3ccc4ccccc4n3)C(=O)C2C1 (centres undefined) 3.04%
O=C(COC(=O)c1n[nH]c(=O)c2ccccc12)c1ccc(Cl)cc1 -6%
COc1ccc([C@H]2CC(=O)c3c(O)cc(O)cc3O2)cc1O 9.99%
COc1cc(C2CC(=O)c3c(O)cc(O)cc3O2)ccc1O (centres undefined) 9.19%
Cc1nnc(SCc2cc([N+](=O)[O-])cc3c2OCOC3)n(N)c1=O 20.5%
O=[N+]([O-])c1cc2c(c(CSc3ncccn3)c1)OCOC2 1.34%
COc1ccc(CCNC(=O)COc2coc(CN3c4ccccc4CC3C)cc2=O)cc1OC (centres undefined) 3.96%
CCOC(=O)c1oc2ccc(/C=N/O)c(Cl)c2c1C -0.46%
CC1CN(C(=O)COC(=O)c2cnc(Cl)c(Cl)c2)CC(C)O1 (centres undefined) -12.2%
Nc1ncnc2c1ncn2[C@@H]1O[C@H](CNC(=O)[C@@H]2C[C@H](F)CN2)[C@@H](O)[C@H]1O -0.68%
